Screening data from PubChem BioAssay.
Shown are actives, neighbours in structure and some others; about 7.5% of the full set was active somewhere.
NPC1 promoter act – NPC1 promoter activation; Huh7 NPC1 promoter luciferase reporter, 24 h; Potency, µM (titrated, usually from 9.22 µM), for the others: top-dose activation, usual class: activators; 320,000 compounds, 2.4% hits; AID 485313; also: % of control where 0% means no effect; nearly all actives have a fitted effect of over 60% in size
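Stably transfected Huh7 (NPC1 promoter→luciferase), 1500 cells/well in Opti-MEM + 10% FBS, 2 h settle, then compound 24 h at 37 °C. Luminescence after 10 min with Amplite reagent.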
ELG1 genotox – induces genotoxicity in HEK293T cells with luciferase-tagged ELG1 | HEK293T ELG1-luciferase reporter, luminescence, 16 h | Potency, µM (titrated, usually from 46 µM), inactives show at the top dose activity change, positive = activation, actives largely listed as activators | 330,000 compounds, 1.3% hits | AID 504466; also: % of control where 0% means no effect; nearly all actives have a fitted effect of over 60% in size
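Genotoxic stress is detected as increased luminescence from luciferase-tagged ELG1 in HEK293T cells, measured with ONE-Glo after a 16 hr treatment at 37 °C.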
Rab9 prom act – Rab9 promoter activation. Huh7 Rab9 promoter-luciferase reporter, luminescence, 24 h. Potency, µM (top dose mostly 9.22 µM), without a hit: at the top dose activation, negative = inhibition, hits mostly activators. 320,000 compounds, 2.8% hits; also: % of control where 0% means no effect; nearly all actives have a fitted effect of over 60% in size
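Measured in stably transfected Huh7 cells bearing a Rab9 promoter–luciferase construct: 24 h compound treatment at 37 °C, followed by luminescence detection.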
KinaseGlo FLuc – Kinase-Glo luciferase inhibition (counter-screen); Kinase-Glo luciferase, ATP luminescence, 8 min; Potency, µM (titrated, usually from 38.3 µM), without a hit: at the highest dose activity change, negative = inhibition, actives largely listed as inhibitors; 200,000 compounds, 0.28% hits; AID 1379; also: % is scaled to controls: 0 for no effect and ±100 for the full control effect; nearly all actives have a fitted effect of over 60% in size
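Recombinant Kinase-Glo luciferase, 10 uM ATP (linear range), luciferin; imidazole pH 7.2 / KCl / MgCl2 / Tween / BSA buffer; 8 min RT; luminescence.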
FLuc modulator – inhibits or activates purified firefly luciferase, miR-21 counter-screen | P08659 | AID 588342 | Potency, µM (series often up to 57.5 µM), for inactives: at the highest dose activity change, negative = inhibition, actives largely listed as inhibitors | purified FLuc, Km substrates, luminescence inhibition | 360,000 compounds, 6.9% hits;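 also: plate controls were vehicle for no effect and reference inhibitor for full effect; nearly all actives have a fitted effect of over 55% in size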
Target sequence (P08659 whole entry, looked up): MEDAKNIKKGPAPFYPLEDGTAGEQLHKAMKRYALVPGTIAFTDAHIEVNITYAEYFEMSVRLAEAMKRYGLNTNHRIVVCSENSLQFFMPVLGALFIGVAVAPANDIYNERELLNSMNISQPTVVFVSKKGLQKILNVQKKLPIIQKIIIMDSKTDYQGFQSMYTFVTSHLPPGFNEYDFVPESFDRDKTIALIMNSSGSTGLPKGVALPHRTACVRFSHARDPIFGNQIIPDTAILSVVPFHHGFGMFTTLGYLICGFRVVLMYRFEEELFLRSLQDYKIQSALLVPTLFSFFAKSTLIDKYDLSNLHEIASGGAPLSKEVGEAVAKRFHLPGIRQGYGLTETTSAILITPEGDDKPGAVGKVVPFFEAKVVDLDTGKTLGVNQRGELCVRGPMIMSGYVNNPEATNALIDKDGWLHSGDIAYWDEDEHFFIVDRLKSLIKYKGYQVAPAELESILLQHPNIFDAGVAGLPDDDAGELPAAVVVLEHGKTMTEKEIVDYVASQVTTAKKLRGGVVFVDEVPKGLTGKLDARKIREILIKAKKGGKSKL
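Purified P. pyralis luciferase (10nM final) with 10uM D-luciferin and 10uM ATP (Km levels) in 50mM Tris acetate pH 7.5, 10mM Mg acetate, 0.01% Tween-20, 0.05% BSA; qHTS 6-point titration, ~60 µM downward; luminescence read.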
SMN2 splice enh – increases expression of the SMN2 splice variant. Potency, µM (series often up to 46.1 µM), without a hit: at the top dose activity change, positive = activation, most hits filed as activators. 210,000 compounds, 2.8% hits. AID 1458. HEK293 SMN2-luciferase splicing reporter, luminescence, 30-36 h; also: % of control where 0% means no effect; nearly all actives have a fitted effect of over 55% in size
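qHTS luciferase splicing reporter: luminescence rises when SMN2 exon 7 is included in transfected HEK293 cells. Compound exposure lasted 30-36 h at 37C, with 4.5 mM final sodium butyrate as control, followed by a ONE-Glo read.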
* marks the source's active call; other numbers are inactive results; ? = inconclusive; . = no result shown; [ ] = dose if it differs, or a comment. Calls follow the shape of the dose curve; as a rule, active = well fitted curve in the direction sought with a large enough effect; inconclusive = small, poorly fitted or top-dose-only effect, or another doubt; inactive = no such curve, though single readings can be large; an effect the other way counts as inactive or inconclusive. Potency is read from the fitted curve at half-maximal effect.

SMILES | NPC1 promoter act | ELG1 genotox | Rab9 prom act | KinaseGlo FLuc | FLuc modulator | SMN2 splice enh
Cc1ccc(SCC(=O)c2c(C)nc3cc(C)ccn23)cc1 | -5.6% | 5.2% | -2.0% | 2.9% | -0.5% | 9.6%
Cc1ccc(C)c(-c2nc3ccc(N)cc3[nH]2)c1 | -2.6% | ? | -1.3% | -8.7% | ? | 15.6%
CCOC(=O)Nc1sc2c(c1C#N)CCCC2 | ? | 14.6µM* | 3.98µM* | -2.6% | 15.1µM* | 29.9%
C/C(=N/NC(=O)c1ccc(C)s1)c1cccc(NC(=O)COc2ccc(Cl)cc2Cl)c1 | 0.562µM* | 17.0% | 0.501µM* | -1.6% | 2.13µM* | 5.5%
CCCS/C(N)=N/N=C/c1cc(C)ccc1O | 3.16µM* | 6.51µM* | ? | 1.8% | 2.39µM* | -14.5%
CCCOc1ccc(C2Nc3cccc4cccc(c34)N2)cc1 | 20.3% | 3.9% | 4.4% | . | 10.7µM* | .
CC(CNC(=O)c1ccc2c(c1)nc1n2CCCCC1)c1ccccc1 (stereo not given) | . | . | . | . | 21.3µM* | .
CC(C)(C)C1CCc2onc(C(=O)NC3CCCC3)c2C1 (stereo not given) | 1.5% | -0.9% | -4.7% | -2.3% | 3.3% | -32.6%
CCCn1c(=O)c(C(=O)NCCc2ccc(Cl)cc2)c(O)c2ccccc21 | -2.2% | -11.0% | -4.3% | . | 4.8% | .
N#CC(C(=O)Nc1cccc(Cl)c1)=C1Nc2ccccc2N1 | 10.6% | 4.4% | 2.5% | 1.7% | 4.0% | 26.8%
CN(C(=O)CSc1nnc(Nc2ccccc2)s1)c1c(N)n(Cc2ccccc2)c(=O)[nH]c1=O | 1.6% | 0.7% | -1.7% | -2.9% | -29.5% | .
COc1ccccc1-c1ccc2ncnc(N3CCN(C)CC3)c2c1 | . | . | . | -3.3% | . | -78.6%
Cc1cc(C)c(-c2csc(NC(=O)C3=COCCO3)n2)c(C)c1 | -2.0% | ? | -5.4% | . | -0.8% | .
COCC(=O)N[C@@H]1c2cc(OC)c(OC)cc2C[C@H]1OCc1ccccc1 | . | -4.4% | . | . | . | .
Clc1ccc(C#Cc2cccnc2)cc1 | 19.2% | 13.5% | 24.0% | . | 13.5µM* | .
CCOc1ccc(N=NC2C(=O)N(C(N)=S)N=C2C)cc1 (stereo not given) | 2.82µM* | 18.3µM* | 3.98µM* | . | 3.79µM* | .
COc1cccc(Oc2ccc(C(F)(F)F)cc2N)c1 | 4.6% | ? | 7.2% | -2.9% | 23.9µM* | -14.3%[1.84 µM]
CC(=O)[C@@]1(O)CC[C@H]2[C@H]3C[C@@H](C)C4=CC(=O)C=C[C@]4(C)[C@@]3(F)[C@@H](O)C[C@]21C | . | . | . | -0.7%[17.1 µM] | . | 10.6%[20.6 µM]
O=C(CCNS(=O)(=O)c1ccccc1)NCC1CCCCC1 | -1.2% | -0.9% | -2.5% | . | 0.8% | .
O=S(=O)(c1ccc(N2CCOCC2)c(Cl)c1)N1CCOCC1 | -1.3% | -1.1% | -2.9% | . | -1.8% | .
Cc1ccc(OCC(=O)NS(=O)(=O)c2ccc(Cl)cc2)cc1 | 0.7% | 7.7% | -7.0% | . | 0.8% | .
COC(=O)c1ccc(COc2ccc(Cl)cc2)o1 | 15.7% | 8.0% | 20.4% | . | ? | .
O=C(NN=C1CCCC1)c1ccc(Cl)cc1 | 14.5% | -1.0% | 15.8% | . | -3.3% | .
COc1ccccc1/C=C1\Oc2cc(OC(=O)N3CCOCC3)ccc2C1=O | 18.9% | 4.1% | 13.8% | . | 10.7µM* | .
COc1ccc(C(=O)C2CCN(C(=O)Nc3ccccc3C)CC2)cc1 | -1.9% | -0.6% | 2.4% | . | ? | .
SMILES | NPC1 promoter act | ELG1 genotox | Rab9 prom act | KinaseGlo FLuc | FLuc modulator | SMN2 splice enh
CCOc1cc(/C=N/Nc2nn3cnnc3c3ccccc23)ccc1O | 25.3% | 8.3% | 17.9% | . | 5.36µM* | .
C=CCSC(=C(C#N)C#N)c1cc2c([nH]1)CCCC2 | -8.4% | 15.2% | -11.6% | -4.6% | -6.6% | -2.8%
O=C(Nc1ccc(NC(=O)c2ccccn2)cc1)C(=O)Nc1ccc2c(c1)OCCO2 | 11.5% | 10.3% | 14.5% | 1.1% | 0.4% | ?
CCn1c(C)cc(C(=O)COC(=O)c2ccccc2[N+](=O)[O-])c1C | . | -6.0% | . | . | . | .
CCCCCCCCC/C(=N\O)c1ccccn1 | ? | ? | ? | -3.7% | 16.9µM* | -74.2%
CCCCN1C(=O)C(=O)N(c2ccccc2)C1=S | 3.16µM* | ? | 3.55µM* | -13.2% | 12µM* | 11.2µM*
O=[N+]([O-])c1ccc(-n2cnc3ccccc32)c([N+](=O)[O-])c1 | -4.4% | -14.4% | -0.9% | . | -2.6% | .
Cc1ccc(S(=O)(=O)N2CCN(C(=O)Cc3c(F)cccc3Cl)CC2)cc1 | 0.2% | -7.5% | -2.0% | . | 3.1% | .
O=C(N/N=C\c1cc([N+](=O)[O-])ccc1N1CCOCC1)c1ccccn1 | -1.6% | 10.3% | -5.3% | 0.6% | 3.4% | -11.2%
COc1ccccc1CNC(=O)CCCNC(=O)Cn1cnc2sc(C)c(C)c2c1=O | 1.5% | 5.1% | 8.5% | . | 0.3% | .
COc1ccc(/C=C2/SC(=S)N(CC(=O)O)C2=O)cc1OCc1ccc(Cl)cc1 | -5.2% | 16.7% | 23.2% | . | 19µM* | .
CCOC(=O)CSc1nc(-c2ccccc2)ns1 | -2.6% | 1.2% | 2.1% | 0.3% | 15.1µM* | 8.7%
COC(=O)c1ccc(COc2ccc3c(C)c(C)c(=O)oc3c2C)o1 | ? | 6.8% | ? | -1.1% | 4.78µM* | 15.8%
CCc1sc(C(=O)N2CCc3ccccc32)cc1C | 1.12µM* | 1.83µM* | 0.355µM* | 11.2µM* | 1.9µM* | 8.91µM*
COc1cc(NC(=O)C2CC2)c(OC)cc1NC(=O)c1ccco1 | -3.7% | -0.7% | -0.9% | . | 1.1% | .
COc1ccc(-c2nsc(SCC(=O)Nc3cc(C)on3)n2)cc1 | 1.4% | ? | 12.4% | 0.7% | 2.3% | -3.9%
CCCC(C)NC(=O)c1ccc(-c2ccccc2)cc1 (stereo not given) | ? | ? | 1.78µM* | . | ? | .
COC(=O)c1sc(Nc2ccccc2)nc1C | ? | ? | ? | -6.2% | 19µM* | 23.6%
Cc1cccc2cc3c(nc12)-c1ccccc1C3=O | 1.0% | ? | 3.5% | . | 15.1µM* | .
COc1cc(/C=C2/SC(=S)N(Cc3ccccc3)C2=O)ccc1O | 2.5% | ? | -2.3% | . | 26.9µM* | .
Cc1ccc2nc(-c3cccc(NC(=O)c4ccc(Br)o4)c3)oc2c1 | . | . | . | . | 2.69µM* | 16.3%
